TrxR1 inh – qHTS Assay for Inhibitors of Mammalian Selenoprotein Thioredoxin Reductase 1 (TrxR1): qHTS | recombinant rTrxR1, NADPH fluorescence consumption, selenite substrate | Thioredoxin reductase 1, cytoplasmic (Rattus norvegicus), O89049 | Potency, µM (titrated, usually from 114 µM), for the others: at the top dose activity change, negative = inhibition, most hits filed as inhibitors | 390,000 compounds, 1% hits; note: % is set by controls: 0 for no effect and ±100 for the full control effect; nearly all actives have a fitted effect of over 65% in size
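Rat TrxR1 (90 nM in the dispensed reagent) was pre-reduced with 400 uM NADPH for 5 min at room temperature, then incubated with compound for 15 min. After 400 uM selenite was added, NADPH fluorescence (Ex 340/Em 450 nm) was followed for 8 min.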
ALOX12 inh – Primary qHTS assay for inhibitors of human arachidonate 12S-lipoxygenase (ALOX12): Round 2. Polyunsaturated fatty acid lipoxygenase ALOX12 (Homo sapiens), P18054. purified 12hLO, xylenol orange hydroperoxide absorbance. Potency, µM (titrated, usually from 108 µM), for the others: at the highest dose activity change, negative = inhibition, most hits filed as inhibitors. 580,000 compounds, 1.1% hits. AID 1671190, 2021; note: % is set by controls: 0 for no effect and ±100 for the full control effect
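Purified human 12hLO (150 nM final) in 25 mM Hepes, 0.01% Triton X-100, pH 7.0 was preincubated 15 min at room temperature with compound. Then 40 uM arachidonic acid was added, 30 min. Hydroperoxide was read by Fe-XO absorbance ratio 573/405 nm.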
Apoferritin bind – qHTS Assay for Identification of Novel General Anesthetics; Ferritin light chain (Equus caballus), P02791; apoferritin/1-aminoanthracene competitive binding, fluorescence; Potency, µM (doses to about 77.5 µM), without a hit: at the highest dose activity change, negative = displacement, usual class: inhibitors; 350,000 compounds, 0.074% hits; note: % is set by controls: 0 for no effect and ±100 for the full control effect; nearly all actives have a fitted effect of over 20% in size
Target sequence (P02791 2-175 limits assumed): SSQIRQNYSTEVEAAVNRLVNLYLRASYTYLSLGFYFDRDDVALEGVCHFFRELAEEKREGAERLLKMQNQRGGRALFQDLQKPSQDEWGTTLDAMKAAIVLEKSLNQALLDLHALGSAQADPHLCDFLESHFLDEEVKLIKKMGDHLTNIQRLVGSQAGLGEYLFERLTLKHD
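Read-out: endpoint 1-AMA fluorescence, excitation 380 nm and emission 535 nm, after compounds sit 10 min at room temperature with 10 uM horse-spleen apoferritin in 50% saturated 1-AMA/PBS. Values come from four-parameter Hill fits.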
TrxR1 substrate – qHTS Assay for Substrates of Mammalian Selenoprotein Thioredoxin Reductase 1 (TrxR1): qHTS; Thioredoxin reductase 1, cytoplasmic (Rattus norvegicus), O89049; purified TrxR1 substrate turnover, NADPH consumption readout; Potency, µM (titrated, usually from 114 µM), for the others: at the highest dose activity change, negative = substrate turnover; 390,000 compounds, 0.01% hits; AID 588456, 2011; note: % is set by controls: 0 for no effect and ±100 for the full control effect; nearly all actives have a fitted effect of over 50% in size
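Rat TrxR1, dispensed at 90 nM, was prereduced with 400 uM NADPH (final) for 5 min at ~22 deg C, then incubated with compound 15 min before 400 uM selenite. A first-read NADPH fluorescence drop versus no-compound background flagged substrates.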
IDH1 R132H inh – qHTS for Inhibitors of mutant isocitrate dehydrogenase 1 (IDH1): qHTS. Isocitrate dehydrogenase [NADP] cytoplasmic (Homo sapiens), O75874. IDH1-R132H enzyme, NADPH consumption, diaphorase/resazurin fluorescence. Potency, µM (doses to about 76.6 µM), for the others: top-dose activity change, negative = inhibition, usual class: inhibitors. 390,000 compounds, 0.093% hits. AID 602179, 2012; note: % is set by controls: 0 for no effect and ±100 for the full control effect; nearly all actives have a fitted effect of over 65% in size
Target sequence (O75874 whole entry R132H, stated change not applied): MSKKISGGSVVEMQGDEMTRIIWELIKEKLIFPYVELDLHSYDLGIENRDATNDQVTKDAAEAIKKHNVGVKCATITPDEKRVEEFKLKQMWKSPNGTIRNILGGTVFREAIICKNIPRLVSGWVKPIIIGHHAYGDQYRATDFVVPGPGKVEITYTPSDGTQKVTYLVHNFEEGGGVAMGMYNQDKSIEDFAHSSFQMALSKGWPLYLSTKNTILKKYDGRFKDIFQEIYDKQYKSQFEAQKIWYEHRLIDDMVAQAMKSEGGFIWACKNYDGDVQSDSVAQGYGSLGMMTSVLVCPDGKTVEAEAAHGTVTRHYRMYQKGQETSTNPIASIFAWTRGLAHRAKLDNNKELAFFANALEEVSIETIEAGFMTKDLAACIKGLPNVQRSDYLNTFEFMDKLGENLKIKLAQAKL
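IDH1-R132H (0.5 ug/mL) preincubated 30 min with compound, then NADPH (0.016 mM) and alpha-KG (2 mM) added; 80 min at RT, pH 7.5. Remaining NADPH coupled via diaphorase/resazurin to fluorescence (540/590 nm); concentration-response curves normalized to no-enzyme control.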
GRP78 ERSR act – qHTS for Inducers of the Endoplasmic Reticulum Stress Response (ERSR) in Human Glioma: qHTS; U87-MG GRP78 promoter luciferase reporter, 16 h; Potency, µM, for inactives: at the highest dose activation, usual class: activators; 420,000 compounds, 0.02% hits; AID 602332, 2012; note: series mostly up to about 76 µM; % of control where 0% means no effect; nearly all actives have a fitted effect of over 35% in size
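Stably transfected U87-MG glioma cells carrying a GRP78-based luciferase sensor; 16 h compound incubation. Luminescence end-point read 10 min after Bright-Glo addition at room temperature.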
* hit, by the source's call; ? = inconclusive; nt = not tested or not shown; [ ] = dose if it differs, or a comment. This is a sample that favours compounds with a hit; in the whole collection about 1.7% have one here. Calls come from the whole dose curve; as a rule, active = well fitted curve in the direction sought with a large enough effect; inconclusive = small, poorly fitted or top-dose-only effect, or another doubt; inactive = no such curve, though single readings can be large; an effect the other way counts as inactive or inconclusive. Potency is the fitted concentration of half-maximal effect.

SMILES	TrxR1 inh	ALOX12 inh	Apoferritin bind	TrxR1 substrate	IDH1 R132H inh	GRP78 ERSR act
CC(C)N1CC2CCC(C1)N2S(=O)(=O)C1CC1	nt	10.2%[12.5 µM]	nt	nt	nt	nt
CC(C)NC(=O)NC[C@H]1C[C@@H]2CCN1C[C@@H]2c1cc(-c2ccc3ccccc3c2)nn1C	nt	45.8%[176 µM]	nt	nt	nt	nt
Cc1nc(-c2ccccc2Br)cc([C@H]2CN3CC[C@H]2C[C@@H]3CNC(=O)c2cccs2)n1	nt	35.5µM*	nt	nt	nt	nt
Cc1ncc2c(n1)C[C@@H]1CC[C@H]2N1C(=O)CC1CCCCC1	nt	15.4%	nt	nt	nt	nt
Cc1ccccc1CN1CCN(Cc2cccc(F)c2)CC1	nt	0.112µM*	nt	nt	nt	nt
Oc1c(C(Nc2cccnc2)c2ccccc2F)ccc2cccnc12 (stereo not drawn)	1.41µM*	nt	nt	0.8%	nt	-4.3%
C[N+](C)(C)CC1CCCC1=O (stereo not drawn)	-2.6%[11.4 µM]	?	nt	-4.4%[11.4 µM]	2.2%	-3.8%
O=C1NC(=O)C(=Cc2ccc(Sc3ccccc3)o2)C(=O)N1	?	?	?	2.2%[57.1 µM]	1.4%	-16.1%
O=C1NC(=S)NC(=O)C1=Cc1ccc(OCC(=O)N2CCCC2)cc1	5.62µM*	?	-17.3%	-3.3%	21.3%	-4.0%
CN[C@H](C)[C@H](O)c1ccccc1	13.4%	nt	0.6%	2.2%	-9.6%	-1.1%
C[C@@H]1CC2C3CC=C4C[C@@H](O)CC[C@]4(C)C3CC[C@]2(C)[C@H]1O (stereo partly drawn)	9.2%	-12.8%	nt	0.8%	-4.0%	-2.0%
COc1ccc(N2C(=O)NC(=O)/C(=C/c3cccc(OC(=O)c4cccs4)c3)C2=O)cc1Cl	10µM*	35.5µM*	?	-7.8%	0.6%	-3.5%
ClCCN(CCCl)/C(=C\c1ccccc1)c1ccnc2ccccc12	?	nt	nt	-23.7%	nt	1.5%
CCOC(=O)c1c(C(C#N)=CN)c2ccc(Cl)c(Cl)c2n1C	nt	-2.8%[57.4 µM]	nt	nt	nt	nt
O=C(COc1ccccc1)N1[C@H]2CC[C@@H]1c1cnc(-c3ccccc3)nc1C2	nt	5.6%	nt	nt	nt	nt
Cc1[nH]c2ccc(OCc3ccccc3)cc2c1CCN	10.1%	-25.3%	?	4.7%	-0.6%	-1.1%
Cc1ccc(N2C(=O)NC(=O)/C(=C\c3ccoc3)C2=O)cc1	-11.2%[57.1 µM]	?	-8.4%	4.3%[57.1 µM]	0.0%	-6.3%
CNc1cc(Cl)c2nonc2c1[N+](=O)[O-]	0.355µM*	?	-9.4%	-1.7%[57.1 µM]	-8.6%	-14.9%
CCN(CC)C(=O)c1ccc(NC(=O)c2cccc(C(F)(F)F)c2)cc1	19.7%	0.2%	-18.2%	-3.3%	-9.0%	3.3%
CC(C)(C)c1ccc(O)c(N=Cc2c(O)ccc3ccccc23)c1	1.0%	7.94µM*	?	-11.0%	12.8%	-3.3%
N[C@@H](Cc1ccc(Oc2cc(I)c(O)c(I)c2)c(I)c1)C(=O)O	nt	5.1µM*	nt	nt	nt	nt
CC(=O)Nc1ccc(-c2ccc(=O)n3c2[C@@H]2C[C@@H](CN(C(=O)c4ccco4)C2)C3)cc1	nt	14.8%[176 µM]	nt	nt	nt	nt
O=C1c2ccccc2C(=O)N1SC1CCCCC1	6.8%[57.1 µM]	15.8µM*	?	-25.4%[57.1 µM]	0.0%	-9.1%
O=C(c1ccccc1)N1CCN(C/C=C/c2ccccc2)CC1	nt	-13.1%	nt	nt	nt	nt
CN(C)c1ccc(CCN2CCOCC2)cc1	-0.7%	2.1%	nt	-2.7%	-14.8%	-2.5%
Cc1c(C=C2C(=O)NC(=O)NC2=O)c(=O)n(-c2ccccc2)n1C	-1.8%[57.1 µM]	-16.6%	-3.2%	5.4%[57.1 µM]	-5.0%	4.2%
O=C(NC[C@H]1C[C@@H]2CCN1C[C@@H]2CN1CCN(c2ccc(F)cc2)CC1)Nc1ccsc1	nt	8.4%	nt	nt	nt	nt

Compound activity from PubChem.
